Test results as given in PubChem BioAssay (NCATS).
Where “and” joins values, the source holds several entries; their conditions need not be identical. Equal values may be shown once. Inconclusive results are not listed. Calls of active or inactive are those of the source. Calls follow the shape of the dose curve; as a rule, active = well fitted curve in the direction sought with a large enough effect; inconclusive = small, poorly fitted or top-dose-only effect, or another doubt; inactive = no such curve, though single readings can be large; an effect the other way counts as inactive or inconclusive.

Assay: Cellular Toxicity (caspase-3) N2a (AID 665);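 also: compound exposure lasted 16 h at 37 °C before readout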
Conditions: N2a cells, luminescence, normalized: DMSO 0%, 10 µM staurosporine 100%; series mostly up to 92.2 µM; caspase-3 activation: at the top concentration
Summary of the method: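 Concentration-response qHTS: compound-induced caspase-3/7 luminescence in N2a cells (16 h, 37 °C), relative to DMSO and 10 uM staurosporine controls; AC50 obtained using the standard Hill equation.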

| Structure (SMILES) | caspase-3 activation |
| --- | --- |
| CCCCCCCCOC(=O)c1ccccc1C(=O)OCCCCCCCC | -0.654% (inactive) |
| NNC(N)=O | -0.152% (inactive) |
| Oc1cc(Cl)c(Cl)cc1Cl | 2.15% (inactive) |

Assay: Cellular Toxicity (caspase-3) NIH 3T3 (AID 666);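 also: 0% = DMSO basal and 100% = 100 µM tamoxifen stimulation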
Conditions: NIH 3T3 caspase-3 activation, apoptosis/toxicity; series mostly up to 92.2 µM; caspase-3 activation: at the top concentration
Summary of the method: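 Activity: caspase-3/7 induction, NIH 3T3 cells, 16 hr treatment at 37°C, luminescent Caspase-Glo detection; AC50 via Hill equation.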

| Structure (SMILES) | caspase-3 activation | Potency |
| --- | --- | --- |
| CC(C)CCON=O | -1.05% (inactive) |  |
| [O]=[Cd] | -1.45% (inactive) |  |
| COC1=CC(=O)O[C@@H](/C=C/c2ccccc2)C1 | -16.7% (inactive) |  |
| O=C1C2CC=CCC2C(=O)N1SC(Cl)(Cl)Cl (centres undefined) | -21.1% (inactive) |  |
| CC(C)Nc1ccc(Nc2ccccc2)cc1 | -20.2% (inactive) |  |
| C[C@]12CCC(=O)C[C@@H]1CC[C@@H]1[C@@H]2CC[C@]2(C)[C@@H](O)CC[C@@H]12 | 1.04% (inactive) |  |
| ClCC1CO1 (centres undefined) | -1.44% (inactive) |  |
| S=C=S | 0.936% (inactive) |  |
| CC(C)(C)c1cc(O)ccc1O |  | inactive |
| O=C1CCO1 | -1.6% (inactive) |  |
| ClC=C(Cl)Cl | -0.0889% (inactive) |  |
| O=C/C=C/c1ccccc1 |  | inactive |
| C=CCN=C=S | -1.43% (inactive) |  |
| O=[N+]([O-])c1ccc(F)c([N+](=O)[O-])c1 | -26.6% (inactive) |  |
| CCCCCl | 1.08% (inactive) |  |
| O=Cc1ccco1 | 4.02% (inactive) |  |
| O=CC=O | -1.02% (inactive) |  |
| CCOC(=O)c1ccccc1C(=O)OCC |  | inactive |
| O=[N+]([O-])c1ccccc1 | -0.837% (inactive) |  |
| O=C(O)C(Cl)(Cl)Cl |  | inactive |
| [Cl-].[Cl-].[Hg+2] | -23.9% (inactive) |  |
| O=C1C=CC(=O)C=C1 | -1.66% (inactive) |  |
| COc1ccc2c(c1OC)C(=O)OC2C1c2cc3c(cc2CCN1C)OCO3 (centres undefined) | -0.953% (inactive) |  |
| ClC(Cl)(Cl)Cl |  | inactive |
| Clc1ccccc1Cl | -0.727% (inactive) |  |
| C[C@H]1CCC[C@H](O)CCCCCc2cc(O)cc(O)c2C(=O)O1 | -3.13% (inactive) |  |
| C[C@H]1CC[C@@H]2[C@@H](C)[C@H]3[C@H](C[C@H]4[C@@H]5CC=C6CC(O[C@@H]7O[C@H](CO)[C@H](O)[C@H](O[C@@H]8O[C@H](CO)[C@@H](O)[C@H](O)[C@H]8O)[C@H]7O[C@H]7O[C@@H](C)[C@H](O)[C@@H](O)[C@H]7O)CC[C@]6(C)[C@H]5CC[C@]34C)N2C1 (some centres undefined) | -13.4% (inactive) |  |
| CCCCCCCCOC(=O)c1ccccc1C(=O)OCCCCCCCC | -2.5% (inactive) |  |
| NNC(N)=O | 0.949% (inactive) |  |
| Oc1cc(Cl)c(Cl)cc1Cl | -3.19% (inactive) |  |

Assay: Cellular Toxicity (caspase-3) Renal Proximal Tubule (AID 667);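 also: cells exposed to compound for 16 hours at 37 °C before detection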
Conditions: renal proximal tubule cells; at 91.7 µM (top of the series) unless noted
Summary of the method: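 Luminescent caspase 3/7 signal from peptide-aminoluciferin cleavage measures apoptosis in freshly isolated rat kidney proximal tubule cells after 16 h compound exposure. Concentration-response data are normalized to DMSO and 10 uM staurosporine, and AC50 values come from Hill equation fits.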

| Structure (SMILES) | caspase-3 activation |
| --- | --- |
| CC(C)CCON=O | -0.158% (inactive) |
| [O]=[Cd] | 7.8% [at 91.7 µM, primary cells freshly taken from rat, solvent-only wells 0%, staurosporine 100%] (inactive) |
| COC1=CC(=O)O[C@@H](/C=C/c2ccccc2)C1 | -6.32% (inactive) |
| O=C1C2CC=CCC2C(=O)N1SC(Cl)(Cl)Cl (centres undefined) | -14.4% (inactive) and -19.5% (inactive) |
| CC(C)Nc1ccc(Nc2ccccc2)cc1 | 11.6% [at 91.7 µM, primary cells freshly taken from rat, solvent-only wells 0%, staurosporine 100%] (inactive) |
| C[C@]12CCC(=O)C[C@@H]1CC[C@@H]1[C@@H]2CC[C@]2(C)[C@@H](O)CC[C@@H]12 | 0.8% (inactive) |
| ClCC1CO1 (centres undefined) | 0.815% [at 91.7 µM, primary cells freshly taken from rat, solvent-only wells 0%, staurosporine 100%] (inactive) |
| S=C=S | 4.15% [at 91.7 µM, primary cells freshly taken from rat, solvent-only wells 0%, staurosporine 100%] (inactive) |
| CC(C)(C)c1cc(O)ccc1O | -12.4% (inactive) and -3.67% (inactive) |
| O=C1CCO1 | -9.04% [at 91.7 µM, primary cells freshly taken from rat, solvent-only wells 0%, staurosporine 100%] (inactive) |
| ClC=C(Cl)Cl | -7.81% [at 91.7 µM, primary cells freshly taken from rat, solvent-only wells 0%, staurosporine 100%] (inactive) |
| O=C/C=C/c1ccccc1 | 0.729% (inactive) and 4.55% (inactive) |
| C=CCN=C=S | -1.14% [at 91.7 µM, primary cells freshly taken from rat, solvent-only wells 0%, staurosporine 100%] (inactive) |
| [O]=[Cr](=[O])([OH])[O][Cr](=[O])(=[O])[OH] | 101% (active) |
| O=[N+]([O-])c1ccc(F)c([N+](=O)[O-])c1 | -20.3% (inactive) |
| CCCCCl | 1.64% [at 91.7 µM, primary cells freshly taken from rat, solvent-only wells 0%, staurosporine 100%] (inactive) |

| Structure (SMILES) | caspase-3 activation |
| --- | --- |
| O=Cc1ccco1 | -8.6% [at 91.7 µM, primary cells freshly taken from rat, solvent-only wells 0%, staurosporine 100%] (inactive) |
| O=CC=O | -5.02% [at 91.7 µM, primary cells freshly taken from rat, solvent-only wells 0%, staurosporine 100%] (inactive) |
| CCOC(=O)c1ccccc1C(=O)OCC | 7.7% (inactive) and 0.83% (inactive) |
| O=[N+]([O-])c1ccccc1 | 0.615% (inactive) |
| O=C(O)C(Cl)(Cl)Cl | -2.66% (inactive) and 2.21% (inactive) |
| [Cl-].[Cl-].[Hg+2] | -16% (inactive) |
| O=C1C=CC(=O)C=C1 | 4.64% (inactive) |
| COc1ccc2c(c1OC)C(=O)OC2C1c2cc3c(cc2CCN1C)OCO3 (centres undefined) | -5.84% (inactive) |
| ClC(Cl)(Cl)Cl | 5.92% (inactive) and -10.1% (inactive) |
| Clc1ccccc1Cl | 5.14% [at 91.7 µM, primary cells freshly taken from rat, solvent-only wells 0%, staurosporine 100%] (inactive) |
| C[C@H]1CCC[C@H](O)CCCCCc2cc(O)cc(O)c2C(=O)O1 | -5.62% (inactive) |
| C[C@H]1CC[C@@H]2[C@@H](C)[C@H]3[C@H](C[C@H]4[C@@H]5CC=C6CC(O[C@@H]7O[C@H](CO)[C@H](O)[C@H](O[C@@H]8O[C@H](CO)[C@@H](O)[C@H](O)[C@H]8O)[C@H]7O[C@H]7O[C@@H](C)[C@H](O)[C@@H](O)[C@H]7O)CC[C@]6(C)[C@H]5CC[C@]34C)N2C1 (some centres undefined) | 5.75% (inactive) |
| CCCCCCCCOC(=O)c1ccccc1C(=O)OCCCCCCCC | -2.49% (inactive) |
| NNC(N)=O | 4.27% (inactive) |
| Oc1cc(Cl)c(Cl)cc1Cl | 4.35% (inactive) |
